Where “and” joins values, the source holds several entries; their conditions need not be identical. Equal entries are not always repeated. Hit rate of the full screen: of about 5,500 compounds, about 2,000 (36%) were called active. Roughly 18% stayed inconclusive and do not appear here. Rule as the data show it: active = normalized growth mostly below about 0.91 (no sharp cut-off); inconclusive = no clear call, values can overlap the other calls; inactive = mostly above about 0.92. The list shows a part of the results.
Experiment: chemical genetic growth profiling, strain panel (AID 1159580);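 also: tested at 20 µM; growth read once vehicle control cultures reached saturation at 30 °C; 1 = growth at the plate median or of vehicle wells; lower values mean less growth of the strain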
Conditions: S. cerevisiae deletion strains, growth OD

Measured: normalized growth

CC12CCC3C(CC3(C)C)C(C)(CCC1=O)O2 (stereo unspecified)
inactive: locus YAL021C, strain ccr4, hits give low values 1.04 | locus YAL026C, strain drs2, hits give low values 1.01 | locus YAL030W, strain snc1, hits give low values 0.994 | locus YBL061C, strain skt5, hits give low values 0.99 | locus YBR009C, strain hhf1, hits give low values 1.01 | locus YBR021W, strain FUR4, hits give low values 1.01 | locus YBR023C, strain chs3, hits give low values 0.996 | locus YBR171W, strain sec66, hits give low values 0.985 | locus YBR229C, strain ROT2, hits give low values 1.01 | locus YBR231C, strain swc5, hits give low values 0.983 | locus YBR279W, strain paf1, hits give low values 1.02 | locus YCL011C, strain gbp2, hits give low values 1.01 | locus YCL016C, strain dcc1, hits give low values 1.01 | locus YCL029C, strain bik1, hits give low values 1.03 | locus YCL061C, strain MRC1, hits give low values 1.01 | locus YCL069W, strain vba3, hits give low values 1 | locus YCR088W, strain abp1, hits give low values 0.981 | locus YDL005C, strain med2, hits give low values 0.972 | locus YDL035C, strain GPR1, hits give low values 1.01 | locus YDL040C, strain nat1, hits give low values 0.99 | locus YDL074C, strain BRE1, hits give low values 1.07 | locus YDL101C, strain DUN1, hits give low values 1.02 | locus YDL185W, strain tfp1, hits give low values 1.02 | locus YDL192W, strain arf1, hits give low values 1.01 | locus YDR001C, strain nth1, hits give low values 0.986 | locus YDR069C, strain doa4, hits give low values 1.01 | locus YDR101C, strain arx1, hits give low values 0.983 | locus YDR137W, strain rgp1, hits give low values 0.977 | locus YDR159W, strain sac3, hits give low values 0.982 | locus YDR162C, strain NBP2, hits give low values 1.03 | locus YDR195W, strain ref2 0.934 | locus YDR297W, strain sur2, hits give low values 1.01 | locus YDR318W, strain mcm21, hits give low values 1.03 | locus YDR334W, strain swr1, hits give low values 1 | locus YDR335W, strain msn5, hits give low values 1 | locus YDR388W, hits give low values 1.01 | locus YDR392W, strain spt3, hits give low values 0.939 | locus YDR502C, strain sam2, hits give low values 1.04 | locus YEL003W, strain gim4, hits give low values 0.995 | locus YEL037C, strain rad23, hits give low values 1.01 | locus YEL061C, strain CIN8 (second series), hits give low values 0.992 | locus YEL061C, strain CIN8, hits give low values 1.01 | locus YER015W, strain faa2, hits give low values 1 | locus YER016W, strain bim1, hits give low values 0.988 | locus YER110C, hits give low values 1.02 | locus YER111C, strain swi4, hits give low values 0.987 | locus YER155C, strain BEM2 (second series), hits give low values 0.967 | locus YER155C, strain BEM2, hits give low values 1.01 | locus YER167W, strain BCK2, hits give low values 1 | locus YFR010W, strain ubp6, hits give low values 1.01 | locus YGL078C, strain dbp3, hits give low values 1.01 | locus YGL086W, strain mad1, hits give low values 1.01 | locus YGL167C, strain pmr1, hits give low values 0.99 | locus YGL173C, strain kem1, hits give low values 0.999 | locus YGL227W, strain vid30, hits give low values 0.989 | locus YGL240W, strain doc1, hits give low values 0.943 | locus YGL248W, strain PDE1, hits give low values 1.05 | locus YGL253W, strain hxk2, hits give low values 1.02 | locus YGR078C, strain PAC10, hits give low values 1.04 | locus YGR135W, strain pre9, hits give low values 1.05 | locus YGR252W, strain gcn5, hits give low values 1.07 | locus YHR013C, strain ard1, hits give low values 1.01 | locus YHR027C, strain rpn1, hits give low values 0.988 | locus YHR030C, strain SLT2, hits give low values 1.01 and 1.05 | locus YHR079C, strain IRE1 (second series), hits give low values 1.02 | locus YHR079C, strain IRE1, hits give low values 1.03 | locus YHR094C, strain hxt1, hits give low values 1.01 | locus YHR129C, strain ARP1, hits give low values 1.01 | locus YHR142W, strain chs7, hits give low values 1 | locus YHR200W, strain rpn10, hits give low values 1.02 | locus YIL066C, strain RNR3, hits give low values 1.01 | locus YIL073C, strain SPO22, hits give low values 1.08 | locus YIL125W, strain kgd1, hits give low values 1 | locus YIR030C, strain dcg1, hits give low values 1.02 | locus YJL092W, strain hpr5, hits give low values 0.997 | locus YJL095W, strain BCK1 (second series), hits give low values 1.01 | locus YJL095W, strain BCK1, hits give low values 1.06 and 1.04 | locus YJL115W, strain asf1, hits give low values 0.976 | locus YJL129C, strain trk1, hits give low values 0.991 | locus YJL134W, strain LCB3, hits give low values 1.02 | locus YJL154C, strain vps35, hits give low values 0.991 | locus YJL164C, strain tpk1, hits give low values 1.04 | locus YJL166W, strain qcr8, hits give low values 0.984 | locus YJL168C, strain set2, hits give low values 1.01 | locus YJL187C, strain SWE1 (second series), hits give low values 1.04 | locus YJL187C, strain SWE1, hits give low values 1
